The list is not random: actives were taken first. Their share in the collection is about 4.8%.
AI-2 QS mod: Vibrio harveyi AI-2 quorum sensing modulators, primary screen, JMH597 strain, luminescence/OD600 ratio. AID 2094, 2009. 300,000 tested, 0.4% active. activity change, % at 7.5 µM. Vibrio harveyi JMH597 AI-2 luminescence/OD600 ratio, 9 h; active compounds read low; strain lacks LuxN and CqsS sensors; 0 = neutral-control median; in the data active = activity change below about -75%, passing the limit was not always enough;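 note: luminescence divided by OD600 gain over 9 h not by final OD600 alone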
HIF act: HIF pathway transcriptional activators, primary screen, cell-based, U2OS HRE-luciferase, luminescence | U2OS HRE-luciferase reporter; normalized: DMSO 0%, desferrioxamine 100% | activation, % at 7.5 µM (by protocol) | 300,000 tested, 0.32% active;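 active = mean activation of at least 10% of the iron chelator positive control signal, with at least half of replicates also reaching 10%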
Mot1-301 SUMO: yeast Mot1-301 growth rescue at high temperature, primary screen, SUMOylation pathway inhibitor project, S. cerevisiae, ATP luminescence, 38.5C. S. cerevisiae Mot1-301 growth rescue; percent above DMSO median, 100 means doubled. growth rescue, % at 18.8 µM. 320,000 tested, 1% active. AID 2716, 2010;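 active = every valid replicate shows activation above 250% relative to neutral control wells; inactive = the rest, any valid replicate at or below 250%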;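 note: OY570 slx delta 5 strain wells were the positive control but not used for scaling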
ALR inh: inhibitors of human ALR sulfhydryl oxidase, primary screen, biochemical, H2O2 detection, HRP-luminol luminescence, single point; FAD-linked sulfhydryl oxidase ALR (Homo sapiens), P55789; purified ALR, DTT oxidation; inhibition, % (test concentration not listed); 290,000 tested, 3.8% active; AID 485317, 2010;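 active = mean replicate inhibition above about 79%, with every replicate also reaching it, limit read from the data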
Target sequence (P55789 whole entry, looked up): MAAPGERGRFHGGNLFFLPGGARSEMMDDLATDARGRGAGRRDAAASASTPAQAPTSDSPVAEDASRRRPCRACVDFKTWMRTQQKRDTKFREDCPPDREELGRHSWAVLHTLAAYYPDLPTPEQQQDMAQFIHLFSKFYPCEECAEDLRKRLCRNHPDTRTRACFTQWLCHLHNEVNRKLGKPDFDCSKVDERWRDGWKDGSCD
Active calls of the source: *; i = inactive; nt = not tested or not shown.

SMILES	AI-2 QS mod	HIF act	Mot1-301 SUMO	ALR inh
COCCCNC(=S)N/N=C/c1ccc(N(C)C)cc1Cl	13.0	0.5	-3.7	17.1
COc1ccc(NC(NC(=O)c2cccnc2)C(Cl)(Cl)Cl)cc1 (stereo unspecified)	12.9	0.3	170.9	99.2*
O=C(/C=C/c1ccc(Cl)cc1)NCc1cccs1	-71.1	0.2	66.2	8.4
COc1cc(/C=N/NC(=O)c2cccnc2)cc(Br)c1O	8.6	-1.8	10.3	80.8*
O=C(N/N=C/c1ccc(N2CCOCC2)s1)c1ccc(NS(=O)(=O)c2cccs2)cc1	29.1	-0.3	-6.3	70.3
CC[n+]1c(/C=C(\C)Nc2ccccc2)sc2ccccc21	nt	nt	-11.7	88.6*
COc1ccc(S(=O)(=O)n2nc(OC(=O)c3ccco3)cc2N)cc1	20.4	-0.2	-0.9	97.2*
COc1cc(OC)c2c(-c3ccccc3)cc(=O)oc2c1	30.5	0.0	319.4*	-5.4
CCCn1c(NCc2cccc(OC)c2O)nc2ccccc21	10.5	1.5	-1.5	94.2*
COc1cc(C)c(N)cc1C(C)C	8.0	0.0	2.6	98.3*
C=CCOc1ccccc1CN(C(=O)CCl)c1ccc2c(c1)OCO2	34.4	0.6	4.9	0.9
COc1ccccc1C/C(N)=N/O	15.5	204.1*	13.4	-1.5
CCN(CCCNC(=O)COc1cc(=O)n(CC)c2ccccc12)c1ccccc1	21.3	-0.5	3.6	99.0*
c1ccc(-n2nnc(-c3nccs3)n2)cc1	10.6	-0.6	29.6	94.5*
CN(CC(=O)Nc1cccc(F)c1)C(=O)c1ccccc1Cc1ccccc1	9.7	-0.5	-11.2	4.4
CN1CN(C)c2cccc3cccc1c23	1.5	0.3	-9.2	98.2*
OCCNc1nc(Nc2cccc(O)c2)nc2ccccc12	17.0	-0.9	-3.8	95.1*
O=C(CSCC(=O)Nc1nc(-c2ccc3c(c2)OCO3)cs1)Nc1nccs1	-30.9	2.5	-4.5	99.0*
C=CCN1C(=O)/C(=C2/C(=O)N(CC(=O)O)c3ccccc32)S/C1=N/c1nccs1	28.3	-0.1	nt	nt
c1c2c(cc3sc(N4CCCCC4)nc13)OCO2	12.8	-0.4	-12.0	98.7*
O=C(NCCS(=O)(=O)N1CCCCCC1)c1ccc(F)cc1	24.0	-0.1	-3.0	7.0
CC(C)N=Cc1c(O)[nH]c2ccccc12	15.8	-0.2	-3.4	98.8*
O=c1[nH]c(-c2ccc(F)cc2)nc2c1sc(=S)n2-c1ccccc1	3.6	0.0	966.4*	-9.4
CC[C@@H](C)[C@H](NC(=O)Cc1c(C)c2cc3c(C)coc3c(C)c2oc1=O)C(=O)O	7.0	0.4	-8.1	97.7*
COc1ccc(S(=O)(=O)N2CCN(C(=O)CCSc3ccccc3)CC2)cc1	nt	nt	-12.9	nt
SMILES	AI-2 QS mod	HIF act	Mot1-301 SUMO	ALR inh
COc1cc(/C=C/C(=O)OCC(=O)Nc2c(C)n(C)n(-c3ccccc3)c2=O)ccc1O	9.5	-0.1	87.4	99.2*
CCOC(=O)N1CCN(C(=O)CNC(=O)c2nn(-c3ccc(OC)c(Cl)c3)c(=O)c3ccccc23)CC1	22.3	0.5	-16.7	-5.1
Cc1sc2ncnc(N3CCN(Cc4ccccc4)CC3)c2c1-c1ccccc1	26.0	-0.1	-23.2	0.1
Cc1nc(NCCc2ccc(O)cc2)c2nnn(Cc3ccccc3)c2n1	nt	-0.2	-15.9	2.4
CNC(=O)Nc1ccc2snnc2c1	19.7	0.2	0.0	52.0
CCN(CC)c1ccc(/C=N/NC(=O)CNC(=O)C2COc3ccccc3O2)c(O)c1 (stereo unspecified)	40.3	19.3*	173.6	61.9
Cc1oc(-c2ccc(Cl)cc2)cc1C(=O)/C(C#N)=C/Nc1cccc(OC(F)(F)F)c1	8.3	43.3*	-0.4	13.2
COc1ccc(-n2c(C)nc3sc4c(c3c2=O)CCC4)cc1	15.3	-0.3	nt	nt
COC(=O)c1ccc(NC(=O)CSCC(=O)OCC(=O)c2ccc(Br)cc2)cc1	2.8	0.0	12.1	99.5*
Cc1ccc(C)c(C(=O)CN2C(=O)c3ccccc3C2=O)c1	17.9	-0.4	-1.0	-1.8
CC(=O)N1CCN(Cc2nc3ccc(Cl)cc3n2CCO)CC1	13.1	2.8	1.8	-3.5
COc1ccc(CCC2(C)NC(=O)N(C(C)C(=O)N3c4ccccc4CC3C)C2=O)cc1 (stereo unspecified)	nt	nt	-14.6	-3.0
Cc1cc(NC(=O)CN2C(=O)NC(c3ccccc3)(c3ccc(C)c(C)c3)C2=O)no1 (stereo unspecified)	nt	nt	-10.1	3.5
COc1ccccc1Nc1ccc(NC(=O)c2cccc([N+](=O)[O-])c2C)cc1	29.3	2.1	87.1	-0.2
COC(=O)/C=C/C(=O)N1CCN(c2ccccc2)CC1	3.2	-0.5	-8.7	96.8*
Cc1ccc(CCNC(=O)CS(=O)Cc2nc(-c3cccs3)oc2C)cc1 (stereo unspecified)	11.7	-0.5	-4.9	nt
CCCCNC(=O)c1sc(=S)n2c1[nH]c(=O)c1ccccc12	14.3	0.6	8.9	nt
Nc1ccc(-c2nc3ccc(N)cc3o2)cc1	34.6	nt	-10.9	99.9*
CCOc1ccccc1CNC(=O)CCC(=O)N1Cc2ccccc2Oc2ncccc21	13.5	0.5	-0.5	-1.8
O=C(N/N=C/c1cc(Br)ccc1O)C(=O)Nc1ccccc1OC(F)(F)C(F)F	18.2	12.1*	2.4	-5.0
COc1ccc(-c2c(C#N)c(SCC(=O)Nc3ccccc3)nc3c2CCCC3)cc1	28.8	-0.1	536.4	-2.7
O=C(N/N=C/c1cccnc1)c1ccc(NC(=O)c2ccc(Cl)cc2)cc1	6.4	39.5*	-2.3	nt
COc1ccc(-c2cc3c(=O)n(CC(=O)N4CCN(C)CC4)ncn3n2)cc1	17.4	0.8	-4.8	-4.7
COC(=O)c1ccc(NC2=C(Cl)C(=O)OC2OC(=O)c2ccccc2)cc1 (stereo unspecified)	43.2	-0.2	nt	97.0*
O=C(NNC(=S)NCc1ccc(Cl)cc1)c1cccnc1	-49.7	0.3	1.8	-1.8
SMILES	AI-2 QS mod	HIF act	Mot1-301 SUMO	ALR inh
O=C1CCN(Cc2ccc(O)cc2)CCN1CCO	19.8	-1.5	217.4	28.1
Cc1oc(-c2ccc(Cl)cc2)nc1CS(=O)CC(=O)NCCCN1CCOCC1 (stereo unspecified)	10.3	-0.6	13.1	98.5*
COc1ccc(-n2c(C)cc(C(=O)CCl)c2C)cc1	-86.7*	15.9*	-27.1	37.6
O=C1CC(NNC(=O)c2ccccc2)C(=O)N1 (stereo unspecified)	11.8	-0.3	-0.1	2.6
Cc1ccc(CN2CCN(/N=C/c3ccc(O)c(O)c3)CC2)cc1	nt	1.2	-5.0	78.6*
O=C(c1ccc(OC2CCN(C/C=C/c3ccc(F)cc3)CC2)cc1)N1CCCC1	21.6	-0.6	-11.7	49.6
COc1ccc(N2CCN(C(=O)CN(CCc3ccccc3)S(C)(=O)=O)CC2)cc1	1.5	0.5	94.3	87.8*
COc1ccc(NC(=S)N2CCN(S(=O)(=O)c3ccccc3)CC2)cc1	1.1	nt	0.6	-9.4
Cc1ccc(/C=c2\sc3nc(-c4cccs4)nn3c2=O)o1	-3.7	-0.2	-22.5	99.1*
